Source: PubChem BioAssay AID493005 (National Center for Advancing Translational Sciences (NCATS), 2010)
The campaign covered roughly 340,000 compounds. Fewer than 10 were called active. The call rests on the fitted dose curve; in most records, active means well fitted inhibition curve with a large enough effect in the main read-out, with a control signal flat (not every such curve was filed as active); inconclusive means small, poorly fitted or top-dose-only effect, or effect the other way, or a change in a side signal; inactive means no such curve, though single readings can be large or run the other way. A selection follows.

target: Tumor susceptibility gene 101 protein (Homo sapiens) (UniProt Q99816); assay: qHTS Assay for Iinhibitors of HIV-1 Budding by Blocking the Interaction of PTAP/TSG101; settings: Fluorescence polarization, FITC-PTAP peptide / Tsg101 binding; series mostly up to 115 µM
Sequence (Q99816 whole entry, looked up): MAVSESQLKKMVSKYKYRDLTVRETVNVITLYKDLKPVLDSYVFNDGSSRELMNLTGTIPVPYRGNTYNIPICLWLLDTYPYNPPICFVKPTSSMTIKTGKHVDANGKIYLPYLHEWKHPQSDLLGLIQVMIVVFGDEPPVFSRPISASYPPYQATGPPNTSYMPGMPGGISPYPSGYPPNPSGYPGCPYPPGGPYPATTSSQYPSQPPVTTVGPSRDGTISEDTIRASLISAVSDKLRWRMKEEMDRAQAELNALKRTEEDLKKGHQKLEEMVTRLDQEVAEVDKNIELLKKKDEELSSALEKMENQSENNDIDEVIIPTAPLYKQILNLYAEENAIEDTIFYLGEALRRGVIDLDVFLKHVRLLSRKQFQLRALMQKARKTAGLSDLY
Source text: NIH Molecular Libraries Probe Production Network [MLPCN] NIH Chemical Genomics Center [NCGC] MLPCN Grant: 1 R03 MH087464-01A1 PI Name: Dr. Eric Freed, NCI NCGC Assay Overview: Stages of the HIV-1 replication cycle, specifically virus assembly and release, provide underexploited targets for the development of novel antiviral inhibitors. The late stages of HIV-1 replication are mediated by the Gag precursor protein, Pr55Gag. Expression of Pr55Gag is both necessary and sufficient for the production of virus-like particles from Gag-expressing cells. The Gag protein hijacks key host proteins involved in endocytic machinery of the host cell to promote endosomal processing and viral budding. The budding process requires a direct interaction between a […] (PTAP) motif in the p6 domain of Gag and the cellular endosomal sorting protein known as Tsg101. In this way, the Gag PTAP motif promotes the host cells to recruit viral particles to the plasma membrane where the new viral particles are released, effectively turning the host cells into viral factories. A fluorescence anisotropy assay has been developed to quantitatively measure the PTAP-Tsg101 interaction which can be used to screen for inhibitors of this interaction.
NCGC Assay Protocol Summary: Two uL of the Tsg101 binding domain in buffer (10 mM HEPES pH 7.5; 0.15 M NaCl, 0.01% Tween 20; 3 mM EDTA;0.1 mM TCEP) was dispensed into Greiner black MB 1536-well plates (final concentration 10 uM). Then, 23 nL of compounds or DMSO were delivered to each well using a pin tool. Finally, 2 uL of a FITC-labeled peptide containing the PTAP motif (1) in the same buffer was dispensed (50 nM final concentration) and the binding was allowed to proceed for 20 min. at r.t. Fluorescent polarization was determined using FITC excitation and polarized emission filters on a Perkin Elmer Viewlux. Keywords: Tsg101, PTAP, Gag, HIV, fluorescent polarization, MLSMR, MLPCN, NIH Roadmap, qHTS, NCGC

outcome, inactive:
O=[N+]([O-])c1ccc(C=Nc2ccc(Cl)cc2Cl)s1, CCOC(=O)c1nnn(-c2nonc2-n2cccc2)c1CN1CCC(C(=O)OCC)CC1, C=CCc1cccc2cc(C(=O)Nc3ccc(NC(C)=O)cc3)c(=O)oc12, CCOC(=O)[C@@H]1[C@H]2COc3cc(OC)ccc3[C@H]2N2C(=O)N(c3ccc(F)cc3)C(=O)[C@]12C, O=C(Cc1ccccc1)Nc1c(Cl)ccc2nsnc12, CC(=O)c1ccc(NC(=O)C2CC(=O)Nc3nc4ccccc4n32)cc1 (configuration not stated), CCOc1ccc(NC(=O)C/C(C)=N/NC(=O)Cc2cccs2)cc1, CN(CC(=O)NCCN1CCOCC1)S(=O)(=O)c1ccc(F)cc1, C/C(=N\NC(=O)CCn1nc(C)cc1C)C(C)(C)C, O=C(Cc1ccc(NC(=O)C2CCCN(C(=O)CCc3ccccc3)C2)cc1)Nc1ccc(C(=O)N2CCOCC2)cc1 (configuration not stated), COc1ccc(-c2nc3c(s2)CCc2onc(-c4ccc(OC)cc4)c2-3)cc1, CC(=O)Nc1ccc(S(=O)(=O)N(CCc2ccccc2)CC(=O)N/N=C/c2ccc(C(=O)O)cc2)cc1, COc1cc(Cl)ccc1OCc1cc(C(=O)N(C)CCc2c(C)n[nH]c2C)no1, CC(C)C[C@H](NC(=O)C1CC(=O)N(c2ccc3c(c2)OCCO3)C1)C(=O)NC1CCCC1 (some centres not stated), COc1ccc(Cl)cc1NC(=O)CN(C)C(=O)CCCc1c[nH]c2ccccc12, CC(C)CC(CC(C)C)=NNC(=O)c1ccc(CSc2nncn2C)cc1, O=C(c1cc(-c2ccco2)nc2ccccc12)N(Cc1nnc(-c2ccc(Cl)cc2)o1)C1CC1, CN(CC(=O)Nc1ccc(Cl)c(C(F)(F)F)c1)C(=O)CCC(=O)c1ccccc1, Cn1ncc(N2CCN(S(=O)(=O)c3ccc(Br)cc3)CC2)c(Cl)c1=O, CC(C)OP(=O)(OC(C)C)C(Nc1ccccc1)c1cccc([N+](=O)[O-])c1 (configuration not stated), CC(=O)N(c1ccc2oc(=O)sc2c1)S(=O)(=O)c1ccc(C)cc1, Clc1ccc(C[n+]2cc(-c3ccc(Cl)cc3)n3c2CCC3)cc1, COC(=O)[C@@H]1C[C@@]2(O)[C@@H](O)[C@@H](O)[C@@H](O)C[C@H]2N1Cc1ccc(C)s1, COc1ccccc1NS(=O)(=O)c1ccc(C)c(C(=O)NNC(=O)c2csc(N3CCOCC3)n2)c1, CC(=O)OC1CCC2C3CCC4=C(CC(F)C(=O)C4)C3CCC12C (configuration not stated), Cc1ccc(S(=O)(=O)N2CCCC2C(=O)NCc2ccco2)cc1 (configuration not stated), CS(=O)(=O)N1CCCC(C(=O)N2CCOCC2)C1 (configuration not stated), CCCN1C(=O)C(NC(C)=O)c2cc(OC)ccc21 (configuration not stated), O=C(NC1CCCC1)C(c1ccc(N2CCOCC2)cc1)N(C(=O)c1ccco1)c1ccccc1F (configuration not stated), O=C(Nc1ccccc1-c1nnn(CC(=O)N2CCCc3ccccc32)n1)c1cccc(Cl)c1, CC(C)C(O)C1CCN(Cc2nc(Cc3ccccc3Cl)no2)CC1 (configuration not stated), O=C(Nc1ccc2c(c1)nc1n2CCCCC1)c1cc(S(=O)(=O)N2CCOCC2)ccc1Cl, C=CCn1c(COc2ccc(F)cc2)nnc1SCC(=O)Nc1cccc(S(N)(=O)=O)c1, CCc1c(O)nc(SCC(=O)Nc2ccccc2)n(C(C)CC)c1=O (configuration not stated), COc1cc(OC)cc(C(=O)NNC(=O)Cc2cccs2)c1, Cc1cc(C)cc(-c2nnc(SCC(=O)NC3CC3)o2)c1, CCc1cccc(C)c1NC(=S)N(CCCN1CCN(C)CC1)Cc1cccs1, COc1cccc(NC(=O)Cn2c3ccc(F)cc3c3nc4n(c(=O)c32)CCS4)c1, O=S(=O)(NN=C1CCCCCCC1)c1ccc(Br)cc1, Cn1c2ccccc2n2c(=O)c(=O)n(CC(=O)c3ccc(F)cc3)nc12, CCOc1ccc(NC(=O)COc2ccc(C(=O)N3CCC(C(N)=O)CC3)cc2OC)cc1, CC(NS(=O)(=O)c1ccccc1)c1n[nH]c(=S)n1-c1ccccc1 (configuration not stated), O=C(O)C1CCCCC1C(=O)N1CCN(S(=O)(=O)c2ccc(F)cc2)CC1 (configuration not stated), COc1ccc(OCc2n[nH]c(=S)n2N)cc1, Cc1ccccc1-n1cc(CNC(=O)CC2C(=O)NCCN2C/C=C/c2ccccc2)cn1 (configuration not stated), CN1CCCN(C(=O)C2CCCCC2)CC1, CCc1nc(SCC(=O)Nc2ccccc2OC)n[nH]1, CC(=O)N(CN1C(=O)C2CC=CCC2C1=O)c1cccc(Cl)c1 (configuration not stated), O=C(O)CCN(Cc1ccccc1)S(=O)(=O)c1c(Cl)cccc1Cl, CSc1nc2nc(-c3cccc(C(F)(F)F)c3)ccn2n1, CC(=O)n1cc([C@@H]2C=C(C(=O)N3CCN(Cc4ccc5c(c4)OCO5)CC3)O[C@H](OCc3ccc(CO)cc3)C2)c2ccccc21, CC(=O)N1CCOc2ccc(S(=O)(=O)N3CCC(C(=O)Nc4ccccc4F)CC3)cc21, COc1ccc(Cl)cc1NS(=O)(=O)c1cccc(C(=O)NCC2CCCO2)c1 (configuration not stated), CC1=C2C(=O)OC(c3ccoc3)C2(C)CCC1 (configuration not stated), C/C(=N\N1CCN(Cc2ccc(C)cc2)CC1)c1ccco1, O=C1CCC(=O)N1CCOP1(=O)COc2ccccc2OC1, O=C1c2ccccc2NC(c2ccccc2O)N1NS(=O)(=O)c1ccccc1 (configuration not stated), COc1cccc(C(=O)Nc2cc3c(cc2Br)OCCCO3)c1, COc1ccccc1C(=O)Nc1ccnn1C1CCN(C(=O)C(C)(C)C)CC1, O=C(CCSc1ccccc1)NCCSc1ccccn1, CCCCC(=O)NC(c1ccc(OC)c(OC)c1)c1ccc2cccnc2c1O (configuration not stated), CN(C)CCNC(=O)c1ccc(Cl)c2cc3ccccc3nc12, CCCCN(C(=O)CSCC(=O)Nc1ccc(OC)cc1)c1c(N)n(CCC)c(=O)[nH]c1=O, C=CCN1C(=O)C(Cc2ccc(OCC)cc2)SC1=Nc1ccc(C(=O)O)cc1 (configuration not stated), O=C(O)CN(Cc1ccco1)S(=O)(=O)c1ccc(F)cc1, CCN(CC)S(=O)(=O)c1cccc(NC(=O)c2ccc(S(=O)(=O)N3CCCC3)cc2)c1, CC(NCCO)C(=O)C12CC3CC(CC(C3)C1)C2 (configuration not stated), COCCNC(=O)C(OC(=O)c1cccs1)c1ccc(F)cc1 (configuration not stated), O=C1NC(Nc2nc3ccccc3s2)(C(F)(F)F)C(=O)N1C1CCCCC1 (configuration not stated), COC(=O)c1cc(NC(=O)CC2C(=O)NCCN2C(=O)c2ccc(F)cc2)cc(C(=O)OC)c1 (configuration not stated), Cc1occc(=O)c1OCc1c(Cl)cccc1Cl, CCCCc1ccc(NS(=O)(=O)c2cccc(C(=O)N3CCCN(C)CC3)c2)cc1, CCC(=O)N1c2ccc(S(=O)(=O)NCc3ccco3)cc2CC1C (configuration not stated), Cc1nnc(SCCCCSc2nnc(C)c(=O)[nH]2)[nH]c1=O, CCOC(=O)c1cccc(NC(=O)CCc2nnc3ccc(N4CCOCC4)nn23)c1, CCCC[C@H]1COCCS(=O)(=O)N1Cc1cccc(Cl)c1, C/C=C/c1ccc(OCC(=O)NNC(=O)CN(C)S(=O)(=O)c2ccc(C)cc2)c(OC)c1, CC(C)(C)c1cc(NC(=O)NN2CCOCC2)nn1-c1c(Cl)cc(Cl)cc1Cl, COc1ccc(OC)c(C(O)c2nc3ccccc3n2C)c1 (configuration not stated), NC(=O)C1(N2CCCC2)CCN(Cc2ccccc2)CC1, CCOC(=O)C1CN(S(=O)(=O)c2ccc(F)cc2)C1, CC(C)(C)n1cnnc1Sc1ccc([N+](=O)[O-])cn1, O=C(COC(=O)/C=C/c1cccc(Cl)c1)NCc1cccs1, Cc1onc(-c2c(F)cccc2Cl)c1C(=O)Nc1cccc(S(=O)(=O)N2CCCCC2)c1, CSc1sc(C(=O)NC(=O)NCc2cccnc2)c(C)c1-c1ccon1, Cc1nn(-c2ccccc2)c2c1C(c1cccc([N+](=O)[O-])c1)N(c1ccccc1)C(=O)N2 (configuration not stated), CC1(C)C2CCC13CS(=O)(=O)NC3C2 (configuration not stated), Cc1nc(Nc2ccccc2C)c2cnn(C)c2n1, O=C1N[C@@H](Cc2ccccc2)C(=O)N2[C@@H]3N(S(=O)(=O)c4ccc(F)cc4)c4ccccc4[C@]3(Br)C[C@@H]12, CCC1=C(OC(=O)N(CC)CC)N2C(=O)OC(=NCC3CC3)[C@]2(C)[C@H]2C1=CC[C@H]1C(=O)N(CC(=O)OC)C(=O)[C@H]12, CC(C)N1CCc2c(sc(NC(=O)Cc3ccccc3)c2C#N)C1, C#CCCCc1nc2ccccc2c(=O)n1N, CCCCN1CC(CO)Oc2cccc(F)c2S1(=O)=O (configuration not stated), CCCc1nc(SCC(=O)Nc2ccccc2OC)c2c(=O)n(C)c(=O)n(C)c2n1, CC(=O)Nc1cccc(NC(=O)CSc2nccn2Cc2ccc(F)cc2)c1, N#Cc1cccc(OC(=O)c2ccc3c(=O)n4c(nc3c2)CCC4)c1, CSc1ccccc1NC(=O)CN(C)CC(=O)Nc1cccc(Br)c1, CN(C)/C(=N\OC(=O)c1ccccc1)c1nonc1N, CCOc1ccc(NC(=O)[C@H](C)NC(=O)C2CC(=O)N(c3ccc(OC)cc3)C2)cc1 (some centres not stated), COc1cc(C2NC(=O)NC(c3ccccc3)=C2C(C)=O)c(Br)cc1OCC(N)=O (configuration not stated), Cc1ccc(C(NC(=O)N2CCCC2)C(Cl)(Cl)Cl)cc1F (configuration not stated), CCn1c(CC(=O)Nc2ccccc2C)nnc1SCC(=O)NC1=NCCS1
